Assay results reported in PubChem BioAssay.
The source made the active and inactive calls.

What was measured:
Albumin (Bos taurus) = Albumin (Bos taurus) (UniProt P02769); experiment: compounds binding labelled BSA control protein – biochemical, small-molecule microarray, Alexa647 label, 635/667 nm fluorescence, artefact control for SMM control protein annotation, profiling panel (AID 1118); conditions: BSA-A647 binding, fluorescence 635 nm, higher = more signal;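 further: score merges 667 nm emission intensity and signal-to-noise per printed compound spot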
Albumin (Bos taurus), sequence (P02769 whole entry, looked up): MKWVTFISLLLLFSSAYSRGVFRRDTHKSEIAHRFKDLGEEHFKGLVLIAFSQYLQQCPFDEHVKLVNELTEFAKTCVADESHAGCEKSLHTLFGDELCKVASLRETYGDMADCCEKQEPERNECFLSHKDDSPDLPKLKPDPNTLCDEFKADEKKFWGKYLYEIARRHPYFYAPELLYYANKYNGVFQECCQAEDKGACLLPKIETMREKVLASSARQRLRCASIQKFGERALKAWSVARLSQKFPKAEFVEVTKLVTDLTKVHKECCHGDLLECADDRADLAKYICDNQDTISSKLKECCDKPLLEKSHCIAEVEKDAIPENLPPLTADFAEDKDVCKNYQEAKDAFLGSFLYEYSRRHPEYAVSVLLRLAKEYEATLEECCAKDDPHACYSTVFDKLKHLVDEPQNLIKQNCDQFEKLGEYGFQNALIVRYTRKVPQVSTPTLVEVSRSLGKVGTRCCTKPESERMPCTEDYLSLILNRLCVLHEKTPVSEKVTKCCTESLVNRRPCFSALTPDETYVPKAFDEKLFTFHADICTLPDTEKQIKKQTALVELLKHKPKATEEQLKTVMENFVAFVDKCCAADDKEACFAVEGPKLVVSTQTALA

[1] = probe aXIP binding to arrayed compounds – biochemical, NeuroSMM set, 635/667 nm fluorescence, primary screen (AID 1119); conditions: small-molecule microarray, higher = more signal, called active from +8 up or from −8 down;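 further: probe is the protein aXip251-270 applied at 1 µg/mL to compound-printed slides; binding of probe to printed compounds measured as 667 nm fluorescence plus signal to noise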
[2] = probe aNOTCH3 binding on compound microarray – biochemical, small-molecule microarray, 635/667 nm fluorescence, primary screen (AID 1120); conditions: higher = more signal;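 further: probe is a biotin-tagged antibody raised against NOTCH3 rather than NOTCH3 protein; score merges spot fluorescence near 667 nm with spot signal to noise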
[3] = probe aNOTCH2 binding on compound microarray – biochemical, small-molecule microarray, 635/667 nm fluorescence, primary screen (AID 1121); conditions: higher = more signal;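 further: score merges feature fluorescence read at 667 nm with its signal to noise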
[4] = molecular target: Carbonic anhydrase 2 (Homo sapiens) (UniProt P00918); experiment: compounds binding carbonic anhydrase 2 – biochemical, small-molecule microarray, Alexa647-labelled CAII, profiling panel (AID 1122); conditions: CAII-A647 binding fluorescence, higher = more signal
[5] = COS7 lysate on small-molecule microarray, probe aHis, 635 nm (AID 1123); conditions: COS7 cell lysate, fluorescence, higher = more signal;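 further: z-score combines 667nm fluorescence intensity with signal-to-noise per printed compound spot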
[6] = probe aLAP1 signal on lysate-treated microarray – cell lysate, small-molecule microarray, COS7 lysate, primary screen (AID 1124); conditions: probe aLAP1, fluorescence, higher = more signal;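 further: lysate comes from COS7 cells expressing LAP1 and is applied at 0.3 µg/mL; score merges spot fluorescence near 667 nm with signal-to-noise over triplicate slides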
Sam68 (KHDRBS1) = experiment: compounds binding KHDRBS1 protein – biochemical, small-molecule microarray, 635 nm fluorescence, primary screen (AID 1125); conditions: higher = more signal;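 further: score merges 667 nm channel intensity with signal to noise over triplicate slides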
[7] = test system: Chordin-like protein 2 (CHRDL2); experiment: compounds binding chordin-like 2 – biochemical, small-molecule microarray, 635 nm fluorescence, primary screen (AID 1126); conditions: fluorescence 635 nm, higher = more signal;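 further: printed compound slides probed with Chrdl2 protein at 4 µg/mL for 1 h at 4 C; score merges 667 nm emission intensity with signal to noise over three replicate slides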
[8] = molecular target: Concanavalin-A (Canavalia ensiformis) (UniProt P02866); experiment: compounds binding concanavalin A lectin – biochemical, small-molecule microarray, Alexa647 label, 635 nm, artefact control for SMM control protein annotation, primary screen (AID 1127); conditions: ConA-A647 binding fluorescence, higher = more signal;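 further: z combines 667 nm emission intensity with signal-to-noise across three replicate slides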
Concanavalin-A (Canavalia ensiformis), sequence (P02866 whole entry, looked up): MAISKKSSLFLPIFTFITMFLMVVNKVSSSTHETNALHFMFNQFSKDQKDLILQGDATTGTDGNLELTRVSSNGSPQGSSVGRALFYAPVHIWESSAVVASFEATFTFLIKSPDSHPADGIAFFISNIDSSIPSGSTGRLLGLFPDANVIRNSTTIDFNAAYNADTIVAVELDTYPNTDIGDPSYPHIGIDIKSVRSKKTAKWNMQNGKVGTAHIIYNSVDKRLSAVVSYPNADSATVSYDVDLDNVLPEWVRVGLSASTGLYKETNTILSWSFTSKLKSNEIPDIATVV

[9] = compounds binding Alexa647 anti-His antibody – biochemical, small-molecule microarray, 635 nm fluorescence, artefact control for SMM control protein annotation, primary screen (AID 1128); conditions: higher = more signal;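 further: score merges feature fluorescence with signal-to-noise for each printed compound spot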
[10] = test system: Human papillomavirus type 1a E7 protein (residues 1-88); experiment: HPV1a E7 small-molecule binders, primary screen, biochemical, small-molecule microarray, residues 1-88, 635 nm (AID 1129); conditions: small-molecule microarray binding, fluorescence 635 nm; higher = more signal
[11] = molecular target: Focal adhesion kinase 1 (Homo sapiens) (UniProt Q05397); experiment: PTK2 protein binding on printed compound slides – biochemical, small-molecule microarray, 635/667 nm fluorescence, BSA, DTT, primary screen (AID 1130); conditions: 635 nm fluorescence, higher = more signal;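 further: composite of spot emission at 667 nm and signal to noise over triplicate slides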
Focal adhesion kinase 1 (Homo sapiens), sequence (Q05397 whole entry, looked up): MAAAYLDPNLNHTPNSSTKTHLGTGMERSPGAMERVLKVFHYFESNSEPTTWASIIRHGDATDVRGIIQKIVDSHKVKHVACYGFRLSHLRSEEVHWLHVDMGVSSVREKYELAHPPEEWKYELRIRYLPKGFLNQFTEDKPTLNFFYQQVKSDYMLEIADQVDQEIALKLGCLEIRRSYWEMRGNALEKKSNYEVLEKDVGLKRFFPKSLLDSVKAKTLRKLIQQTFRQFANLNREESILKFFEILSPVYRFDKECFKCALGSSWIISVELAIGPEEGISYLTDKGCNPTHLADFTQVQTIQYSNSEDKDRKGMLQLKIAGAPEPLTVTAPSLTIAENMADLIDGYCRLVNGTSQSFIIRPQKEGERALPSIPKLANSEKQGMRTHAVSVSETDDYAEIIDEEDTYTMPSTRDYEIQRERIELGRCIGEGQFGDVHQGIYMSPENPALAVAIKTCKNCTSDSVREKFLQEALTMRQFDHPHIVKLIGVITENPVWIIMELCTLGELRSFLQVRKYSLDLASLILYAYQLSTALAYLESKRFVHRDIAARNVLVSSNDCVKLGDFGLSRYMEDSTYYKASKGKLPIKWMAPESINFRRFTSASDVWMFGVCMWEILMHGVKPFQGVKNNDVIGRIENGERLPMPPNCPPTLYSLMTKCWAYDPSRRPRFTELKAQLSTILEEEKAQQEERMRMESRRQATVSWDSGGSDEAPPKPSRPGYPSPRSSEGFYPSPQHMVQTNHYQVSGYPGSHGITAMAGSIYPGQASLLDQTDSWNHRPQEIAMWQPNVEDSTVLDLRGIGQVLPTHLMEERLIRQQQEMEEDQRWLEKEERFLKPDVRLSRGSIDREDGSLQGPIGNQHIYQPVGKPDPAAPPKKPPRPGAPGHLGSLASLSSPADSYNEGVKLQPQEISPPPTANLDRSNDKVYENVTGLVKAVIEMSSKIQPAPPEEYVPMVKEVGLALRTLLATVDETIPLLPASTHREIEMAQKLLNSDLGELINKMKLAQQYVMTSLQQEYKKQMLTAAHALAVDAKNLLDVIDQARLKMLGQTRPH

[12] = test system: Fibrinogen (Alexa647-labelled); experiment: Alexa647-fibrinogen binding to printed small molecules – biochemical, small-molecule microarray, 635/667 nm fluorescence, artefact control for SMM control-protein annotation, profiling panel (AID 1131); conditions: fibrinogen-A647 binding fluorescence, higher = more signal;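 further: z-score merges 667 nm fluorescence with per-spot signal-to-noise over triplicate slides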
[13] = molecular target: Follistatin (Homo sapiens) (UniProt P19883); experiment: FST protein binding to printed compounds – biochemical, small-molecule microarray, 635/667 nm fluorescence, primary screen (AID 1132); conditions: 635 nm fluorescence, higher = more signal
Follistatin (Homo sapiens), sequence (P19883 whole entry, looked up): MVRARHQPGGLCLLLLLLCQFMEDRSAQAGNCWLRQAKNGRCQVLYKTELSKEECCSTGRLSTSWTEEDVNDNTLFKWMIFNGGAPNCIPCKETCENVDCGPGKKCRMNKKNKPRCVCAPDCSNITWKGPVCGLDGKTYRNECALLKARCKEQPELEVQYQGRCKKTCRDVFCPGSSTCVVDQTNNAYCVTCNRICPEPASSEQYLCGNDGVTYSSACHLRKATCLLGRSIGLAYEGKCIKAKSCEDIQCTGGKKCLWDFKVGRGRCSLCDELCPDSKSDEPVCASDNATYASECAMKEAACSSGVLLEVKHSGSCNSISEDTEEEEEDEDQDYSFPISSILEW

[14] = molecular target: Fibroblast growth factor 2 (Homo sapiens) (UniProt P09038); experiment: basic fibroblast growth factor binding to printed compounds – biochemical, small-molecule microarray, 635/667 nm fluorescence, primary screen (AID 1133); conditions: FGF2, fluorescence 635/667, higher = more signal
Fibroblast growth factor 2 (Homo sapiens), sequence (P09038 whole entry, looked up): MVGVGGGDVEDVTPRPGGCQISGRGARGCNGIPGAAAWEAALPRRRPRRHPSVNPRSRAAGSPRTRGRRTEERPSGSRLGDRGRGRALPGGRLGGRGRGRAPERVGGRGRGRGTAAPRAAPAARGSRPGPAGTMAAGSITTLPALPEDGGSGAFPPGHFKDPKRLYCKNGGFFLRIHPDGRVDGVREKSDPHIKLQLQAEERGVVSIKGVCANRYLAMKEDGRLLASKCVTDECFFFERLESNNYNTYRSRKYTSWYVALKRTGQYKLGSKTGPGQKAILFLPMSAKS

[15] = JC-1 mitochondrial potential readout, lung cancer cells – cell-based, A549, JC-1 fluorescence, basal, 24 h, 100 nL, profiling panel (AID 1138); conditions: higher = more signal;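 further: A549 lung adenocarcinoma cells under basal conditions with no added stimulus; test concentration not given here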
Lefty1 = Lefty1 protein binding to printed compounds – biochemical, small-molecule microarray, 635/667 nm fluorescence, primary screen (AID 1139); conditions: fluorescence 635/667, higher = more signal
[16] = test system: wheat germ agglutinin (Triticum aestivum), Alexa647-labelled; experiment: Alexa647-WGA lectin binding to printed small molecules – biochemical, small-molecule microarray, 635/667 nm fluorescence, artefact control for SMM control-protein annotation, profiling panel (AID 1140); conditions: WGA-A647 binding, 635 nm fluorescence, higher = more signal;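 further: score merges 667 nm feature emission with signal to noise over triplicate slides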
[17] = molecular target: Luciferin 4-monooxygenase (Photinus pyralis) (UniProt P08659); experiment: inhibition of purified Photinus pyralis luciferase – biochemical, luminescence, purified enzyme, 2006 set, primary screen (AID 1141); conditions: purified firefly luciferase, SteadyGlo luminescence, 30 min; higher = more signal, called active from +8 up or from −8 down;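 further: cell-free assay with purified firefly luciferase at 100 ng per well in PBS; test concentration not given here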
Luciferin 4-monooxygenase (Photinus pyralis), sequence (P08659 whole entry, looked up): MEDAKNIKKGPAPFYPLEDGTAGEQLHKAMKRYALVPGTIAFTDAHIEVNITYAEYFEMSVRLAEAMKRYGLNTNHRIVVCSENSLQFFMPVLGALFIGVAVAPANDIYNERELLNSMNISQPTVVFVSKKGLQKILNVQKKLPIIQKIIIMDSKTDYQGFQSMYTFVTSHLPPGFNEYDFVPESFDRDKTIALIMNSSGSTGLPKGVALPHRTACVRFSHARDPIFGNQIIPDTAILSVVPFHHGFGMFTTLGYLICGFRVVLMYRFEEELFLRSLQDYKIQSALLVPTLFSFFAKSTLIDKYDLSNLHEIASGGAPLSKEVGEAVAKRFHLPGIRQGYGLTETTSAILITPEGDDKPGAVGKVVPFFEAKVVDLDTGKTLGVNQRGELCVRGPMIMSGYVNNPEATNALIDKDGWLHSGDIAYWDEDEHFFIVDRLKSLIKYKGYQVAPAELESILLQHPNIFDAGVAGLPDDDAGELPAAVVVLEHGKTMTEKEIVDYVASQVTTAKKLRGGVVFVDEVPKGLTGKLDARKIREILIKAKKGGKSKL

| Structure (SMILES) | composite z-score (Albumin (Bos taurus)) | composite Z-score [1] | composite z-score [2] | composite z-score [3] | composite z-score [4] | composite z-score [5] | composite z-score [6] | composite z-score (Sam68 (KHDRBS1)) | composite z-score [7] | composite z-score [8] | composite z-score [9] | composite z-score [10] | composite z-score [11] | composite z-score [12] | composite z-score [13] | composite z-score [14] | z-score [15] | composite z-score (Lefty1) | composite z-score [16] | z-score [17] |
| --- | --- | --- | --- | --- | --- | --- | --- | --- | --- | --- | --- | --- | --- | --- | --- | --- | --- | --- | --- | --- |
| CCCC[C@H]1OB(O)C[C@H]2C1=C(COC)Cn1c(=O)n(-c3ccccc3)c(=O)n12 | 0.0697 | -0.166 (inactive) | -0.0903 | -0.172 | -0.185 | 0.56 | 0.0521 | 0.439 | 0.432 | -0.317 | -0.152 | 0.169 | -0.0429 | 0.4 | 0.464 | -1.06 | -0.514 | 0.63 | 0.435 | 0.382 (inactive) |
| CNS(=O)(=O)c1ccc(C)cc1 | -0.189 | 0.348 (inactive) | -0.185 | -0.0761 | -0.0894 | 0.284 | 0.291 | 0.667 | 1.07 | 0.613 | -0.0728 | 0.668 | -0.163 | -0.212 | 0.884 | 0.917 | 1.55 | 0.39 | 0.0044 | -1.2 (inactive) |
| C=C(COC)/C(=C/C[C@@H](OC(C)=O)c1ccc(OCCO)cc1)c1cnc2ccccc2c1 | 0.0772 | -0.225 (inactive) | 0.112 | -0.14 | 0.913 | -0.161 | 0.999 | 0.74 | 1.41 | 1.14 | 0.616 | 0.328 | -0.514 | 0.869 | 1.41 | 1.55 | 0.379 | 1.29 | 0.857 | -0.846 (inactive) |
| CO[C@H]1O[C@H](CO)[C@@H](OC(=O)Nc2cccc(F)c2)[C@H](OC(=O)Nc2ccccc2)[C@@H]1OC(=O)Nc1ccccc1 | 0.875 | 0.311 (inactive) | 0.138 | 0.003 | 0.555 | 2.54 | 1.02 | 1.3 | -0.219 | 0.724 | 1.16 | 1.22 | 0.919 | 0.973 | 0.518 | 0.843 | 0.0874 | -0.105 | 1.27 | 0.0107 (inactive) |
| COCCOC(=O)N1C(=O)[C@@]2(c3cc(C#CCC(C(=O)OC)C(=O)OC)ccc31)[C@H](c1ccccc1OCCO)N1[C@H](c3ccccc3)[C@H](c3ccccc3)OC(=O)[C@H]1[C@@H]2C(=O)NC[C@H](O)c1ccccc1 | -0.841 | 0.577 (inactive) | 0.164 | 0.0568 | 0.483 | 1.47 | 0.412 | 1.3 | 0.972 | 1.16 | 1.33 | 1.15 | 0.9 | 0.749 | 1.37 | 1.83 | -0.671 | 1.41 | 0.339 | -0.182 (inactive) |
| C=C(CCCC)C(=O)CC[C@@H](OC(=O)c1ccccc1-c1ccccc1C(=O)O)c1ccc(OCCO)cc1 | -0.873 | 0.0426 (inactive) | -0.185 | -0.125 | 0.437 | 0.121 | -0.102 | 0.684 | 0.876 | 0.829 | -0.54 | 0.0862 | -0.72 | -0.277 | 1.42 | 1.37 | 0.118 | 0.797 | 0.427 | -2.06 (inactive) |
| COC(=O)[C@@]1(Cc2ccccc2)N=C(c2ccc(OCCCO)cc2)O[C@H]1c1ccccc1 | 0.103 | 0.216 (inactive) | -0.17 | -0.0179 | 0.624 | 2.76 | 1.07 | -0.0634 | 0.0607 | 0.889 | 2.44 | 1.2 | 0.428 | -0.381 | 0.385 | 1.65 | -0.56 | -0.63 | 0.609 | -5.51 (inactive) |
| Cc1ccc(S[C@]2(C(=O)NCCCN(C)C)CC(=O)N(Cc3ccccc3C(F)(F)F)[C@@H]2c2ccc(CO)cc2)cc1 | 0.54 | -0.676 (inactive) | -0.0639 | -0.0013 | 0.211 | 0.0645 | -0.41 | 0.0809 | -0.327 | -1.48 | -1.09 | -0.935 | -0.157 | 0.109 | -0.85 | -0.45 | 0.566 | -0.853 | 0.427 | -0.903 (inactive) |
| CC(C)C[C@@H]1NC(=O)[C@@H]2C[C@H](C(=O)O)[C@H](c3cccc(OCCO)c3)N2C1=O | -0.494 | -0.303 (inactive) | -0.204 | -0.164 | 0.673 | 1.78 | 0.283 | -0.0754 | 0.707 | 0.684 | 2.29 | -0.312 | -0.176 | -0.0031 | 0.495 | 0.89 | -0.0906 | -0.375 | 0.275 | -0.291 (inactive) |
| O=C1C[C@]2(c3ccc([N+](=O)[O-])cc3)C(=O)N(CC(F)(F)F)c3cc(CO)ccc3[C@H]2N1C1CCCCC1 | -0.749 | -0.0774 (inactive) | -0.125 | -0.112 | -0.634 | 0.0971 | 0.206 | -0.686 | -1.26 | -0.546 | -1.55 | -0.15 | 0.114 | -0.603 | -1.13 | -0.808 | 0.673 | -1.44 | -0.288 | -1 (inactive) |
| CCOC(=O)C[C@H]1[C@H](OC(=O)c2ccc(C(=O)c3ccccc3)cc2)[C@@H](NC(=O)c2ccc3ccccc3c2)c2cc(OCCCO)ccc2N1C(=O)Cc1ccc(OC)cc1 | 0.638 | -0.68 (inactive) | -0.0932 | -0.149 | 0.009 | 0.899 | 0.0147 | 0.484 | -0.197 | 0.114 | 0.0204 | 0.542 | 0.222 | 0.424 | 0.288 | 0.115 | 0.826 | 0.199 | 0.398 | 0.789 (inactive) |
